Inconclusive results are not listed. Active and inactive are the calls of the source. Calls come from the whole dose curve; as a rule, active = well fitted curve in the direction sought with a large enough effect; inconclusive = small, poorly fitted or top-dose-only effect, or another doubt; inactive = no such curve, though single readings can be large; an effect the other way counts as inactive or inconclusive.
Columns and labels:
[1] = Quantitative highthroughput screen to assess conditional lethalithy of NOMO1 cells grown in RPMI1640 with dialyzed fetal bovine serum (RPMI+ds) (AID 1963877);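 note: series mostly up to about 46 µM; 100% = DMSO control wells and 0% = empty wells; nearly all actives have a fitted effect of over 30% in size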
Summary of the method: (§1)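 Each medium arm—HPLM with 10% dialyzed FBS, or RPMI1640 with 5 mM glucose and 10% untreated or dialyzed FBS—was screened against an 11-point, 3-fold compound titration for 48 h at 37 °C, with CellTiter-Glo luminescence as endpoint.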

[2] = Quantitative highthroughput screen to assess conditional lethalithy of SEM cells grown in RPMI1640 with unreated serum (RPMI+s) (AID 1963883);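 note: 100% = DMSO wells and 0% = empty wells without cells; nearly all actives have a fitted effect of over 35% in size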
Summary of the method: as §1

[3] = Quantitative highthroughput screen to assess conditional lethalithy of SEM cells grown in RPMI1640 with dialyzed fetal bovine serum (RPMI+ds) (AID 1963884);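 note: series mostly up to about 46 µM; 100% = DMSO control wells and 0% = empty wells without cells; nearly all actives have a fitted effect of over 35% in size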
Summary of the method: as §1

[4] = Quantitative highthroughput screen to assess conditional lethalithy of SEM cells grown in Human Plasma-Like Medium with dialyzed fetal bovine serum (HPLM+ds) (AID 1963882); note: series mostly up to about 46 µM; nearly all actives have a fitted effect of over 35% in size
Summary of the method: as §1

[5] = biological target: Cytochrome P450 3A7 (Homo sapiens) (UniProt P24462); assay: Cytochrome P450 family 3 subfamily A member 7 (CYP3A7) small molecule antagonists: luciferase biochemical qHTS assay (AID 1963596); note: nearly all actives have a fitted effect of over 40% in size; note: potency is the fitted concentration of half-maximal effect
Cytochrome P450 3A7 (Homo sapiens), sequence (P24462 whole entry, looked up): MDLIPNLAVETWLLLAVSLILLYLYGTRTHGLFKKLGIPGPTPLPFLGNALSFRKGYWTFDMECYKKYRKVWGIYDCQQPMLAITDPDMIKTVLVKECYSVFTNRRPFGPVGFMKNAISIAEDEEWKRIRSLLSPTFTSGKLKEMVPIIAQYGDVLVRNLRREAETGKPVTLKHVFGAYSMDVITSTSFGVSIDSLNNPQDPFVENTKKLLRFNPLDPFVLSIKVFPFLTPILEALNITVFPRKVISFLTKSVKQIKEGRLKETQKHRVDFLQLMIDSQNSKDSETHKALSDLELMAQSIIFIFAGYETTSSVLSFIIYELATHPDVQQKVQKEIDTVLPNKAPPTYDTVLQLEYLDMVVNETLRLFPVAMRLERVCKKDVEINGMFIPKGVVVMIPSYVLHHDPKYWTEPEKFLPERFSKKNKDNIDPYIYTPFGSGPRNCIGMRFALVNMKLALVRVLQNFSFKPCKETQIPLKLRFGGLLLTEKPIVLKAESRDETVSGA
Summary of the method: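 In this luminescent screen, enzyme and proluciferin substrate meet test compound for 10 min before NADPH regeneration solution drives a 1 h room-temperature reaction; detection reagent halts turnover and luminescence is read 20 min later.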

[6] = Viability qHTS for spleen associated tyrosine kinase inhibitor (SYKi) naive MV4-11 cells (AID 1963823); note: nearly all actives have a fitted effect of over 40% in size
Summary of the method: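 Luminescence from CellTiter-Glo, developed 10 min at room temperature, gave viability of MV4-11 cells never exposed to SYK inhibitor. Cells (500/well) had been incubated with compounds for 72 hr under standard culture conditions.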

[7] = Viability qHTS for spleen associated tyrosine kinase inhibitor (SYKi) drug resistant MV4-11 cells (AID 1963824); note: nearly all actives have a fitted effect of over 35% in size
Summary of the method: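 SYK inhibitor-resistant MV4-11 AML cells, 500 per well, added to predispensed compounds and incubated 72 hr at 37 C, 5% CO2. Viability measured by CellTiter-Glo luminescence after 10 min at room temperature.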

[8] = Cellular viability qHTS for adrenocortical cancer (ACC) cell line SW-13 (AID 1963989); settings: SW-13 ACC cells viability, CellTiter-Glo, 48 h; activity (max response): stronger effect = lower value;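 note: cells grown in serum-free medium with ITS supplement; % is set by controls: 0 for no effect and ±100 for the full control effect; nearly all actives have a fitted effect of over 65% in size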
Summary of the method: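 Here, serum-free SW-13 cultures were dosed up to 46 uM. Following 48 h, ATP-dependent luminescence (CellTiter-Glo) reported viable cells, and logistic modeling produced IC50 values.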

[9] = Cellular viability qHTS for adrenocortical cancer (ACC) cell line NCI-H295R (AID 1963990);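 note: 0% = DMSO only wells and -100% = full killing with cytotoxic reference compound; nearly all actives have a fitted effect of over 60% in size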
Summary of the method: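 Viability of NCI-H295R after 48 h of treatment (final up to 46 uM) measured through cellular ATP luminescence.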

O=C(Oc1ccc([N+](=O)[O-])cc1)N1CCN(Cc2cccc(Oc3ccccc3)c2)CC1
inactive: Potency [1] | Potency [2] | Potency [3]

CN1C(=O)COc2c(C(=O)NC3CN4CCC3CC4)cc(Cl)cc21 (centres undefined)
inactive: Potency [1]

O=C1CC[C@@]2(O)[C@H]3Cc4ccc(O)c5c4[C@@]2(CCN3CC2CC2)[C@H]1O5
inactive: Potency [4] | Potency [3]

CCC(C)C(C)(COC(N)=O)COC(N)=O (centres undefined)
inactive: Potency [5] | Potency [6] | Potency [7] | activity (max response) [8] 2.89% | Potency [9]

O=C(CCCCl)c1ccc(F)cc1
inactive: Potency [5] | Potency [6] | Potency [7] | activity (max response) [8] 6.97% | Potency [9]

NP(N)(=O)NC(=O)c1ccc(F)cc1
inactive: Potency [5] | Potency [6] | Potency [7] | activity (max response) [8] 6.62% | Potency [9]

ClCCN1CCCC1
inactive: Potency [5] | Potency [6] | Potency [7] | activity (max response) [8] 12.8% | Potency [9]

O=c1[nH]oc2c1CCNC2
inactive: Potency [5] | Potency [6] | Potency [7] | activity (max response) [8] 5.4% | Potency [9]

CNC(C)(C)Cc1ccccc1
inactive: Potency [5] | Potency [6] | activity (max response) [8] -4.09% | Potency [9]

ClCc1cccc(Cl)c1
inactive: Potency [5] | Potency [6] | Potency [7] | activity (max response) [8] 11% | Potency [9]

CCC1(C2=NCCN2)Cc2ccccc2O1 (centres undefined)
inactive: Potency [5] | Potency [6] | Potency [7] | activity (max response) [8] 12% | Potency [9]

CC(C)(C)NCC(O)c1cc(Cl)c(N)c(Cl)c1 (centres undefined)
inactive: Potency [5] | Potency [6] | activity (max response) [8] 11.4% | Potency [9]

CC(C)(O)C(Cl)(Cl)Cl
inactive: Potency [5] | Potency [6] | activity (max response) [8] 9.4% | Potency [9]

COP(=S)(OC)Oc1cc(Cl)c(Cl)cc1Cl
inactive: Potency [6] | Potency [7] | activity (max response) [8] 7.21% | Potency [9]
active: Potency [5] 13.8 µM

CCOC(=O)NC(O)C(Cl)(Cl)Cl (centres undefined)
inactive: Potency [5] | Potency [6] | Potency [7] | activity (max response) [8] 3.24% | Potency [9]

CC(Cc1ccccc1)N(C)Cc1ccco1 (centres undefined)
inactive: Potency [5] | Potency [6] | Potency [7] | activity (max response) [8] -0.53% | Potency [9]

CC[N+]1(CCOC(=O)C(O)(c2ccccc2)c2ccccc2)CCCCC1
inactive: Potency [5] | Potency [6] | Potency [7] | activity (max response) [8] 4.14% | Potency [9]

CC(=O)C1CCOC1=O (centres undefined)
inactive: Potency [5] | Potency [6] | Potency [7] | activity (max response) [8] 9.4% | Potency [9]

CC[N+]1(CC)CCC(OC(=O)C(O)(c2ccccc2)c2ccccc2)C1 (centres undefined)
inactive: Potency [5] | Potency [6] | Potency [7] | activity (max response) [8] 5.92% | Potency [9]

C[C@@H](C1CC[C@@]2(O)C3=CC(=O)[C@@H]4C[C@@H](O)[C@@H](O)C[C@]4(C)[C@H]3CC[C@]12C)[C@H](O)CCC(C)(C)O (some centres undefined)
inactive: Potency [5] | Potency [6] | activity (max response) [8] -1.09% | Potency [9]

CC(=O)NC1CCSC1=O (centres undefined)
inactive: Potency [5] | Potency [6] | Potency [7] | activity (max response) [8] 9.14% | Potency [9]

CN(C(=O)Cc1ccccc1)C(CN1CCCC1)c1ccccc1 (centres undefined)
inactive: Potency [5] | Potency [7]

NCc1cccnc1
inactive: Potency [5] | Potency [6] | Potency [7] | activity (max response) [8] 4.01% | Potency [9]

c1ccc2c(c1)sc1ccccc12
inactive: Potency [5] | Potency [6] | Potency [9]

CC(C)(N)Cc1ccc(Cl)cc1
inactive: Potency [5] | Potency [6] | Potency [7] | Potency [9]

C[C@H]1[C@@H]2Cc3ccc(O)cc3[C@@]1(C)CCN2C
inactive: Potency [5] | Potency [6] | activity (max response) [8] -10.9% | Potency [9]

Nc1ccccc1C(=O)O
inactive: Potency [5] | Potency [6] | Potency [9]

C[N+](C)(C)CCOC(=O)C(O)(c1ccccc1)c1ccccc1
inactive: Potency [5] | Potency [6] | Potency [7] | activity (max response) [8] -5.79% | Potency [9]

NC(=O)CN1CCCC1=O
inactive: Potency [5] | Potency [6] | activity (max response) [8] 11.9%

C#CC(O)(C=CCl)CC (centres undefined)
inactive: Potency [5] | Potency [6] | activity (max response) [8] 7.7% | Potency [9]

COc1ccccc1N1CCNCC1
inactive: Potency [5] | Potency [6] | Potency [7] | activity (max response) [8] -19.4% | Potency [9]

c1ccc(C2CC2)c(OCC2=NCCN2)c1
inactive: Potency [5] | Potency [6] | Potency [7] | activity (max response) [8] -5.68% | Potency [9]

CCN[C@H](C)Cc1cccc(C(F)(F)F)c1
inactive: Potency [5] | Potency [6] | activity (max response) [8] -4.65% | Potency [9]

CC(C)NC(C)C
inactive: Potency [5] | Potency [6] | Potency [7] | activity (max response) [8] 17.3% | Potency [9]
